# Measurements as given in ChEMBL document CHEMBL1961873, “Compounds: GSK PKIS; Assays: Nanosyn kinase panel” (2012).
# Several values for one entry are separate records, joined by “and”; a condition that tells them apart may be missing. Equal entries are not always repeated.
# Columns and labels:
# [1] = target: Protein kinase C gamma type (Homo sapiens) (UniProt P05129); details: at 1 µM;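 also: each value is an averaged percent inhibition of the enzyme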
# [2] = target: T1, Protein kinase C iota type (Homo sapiens) (UniProt P41743); details: at 0.1 µM
# T1 sequence (whole entry): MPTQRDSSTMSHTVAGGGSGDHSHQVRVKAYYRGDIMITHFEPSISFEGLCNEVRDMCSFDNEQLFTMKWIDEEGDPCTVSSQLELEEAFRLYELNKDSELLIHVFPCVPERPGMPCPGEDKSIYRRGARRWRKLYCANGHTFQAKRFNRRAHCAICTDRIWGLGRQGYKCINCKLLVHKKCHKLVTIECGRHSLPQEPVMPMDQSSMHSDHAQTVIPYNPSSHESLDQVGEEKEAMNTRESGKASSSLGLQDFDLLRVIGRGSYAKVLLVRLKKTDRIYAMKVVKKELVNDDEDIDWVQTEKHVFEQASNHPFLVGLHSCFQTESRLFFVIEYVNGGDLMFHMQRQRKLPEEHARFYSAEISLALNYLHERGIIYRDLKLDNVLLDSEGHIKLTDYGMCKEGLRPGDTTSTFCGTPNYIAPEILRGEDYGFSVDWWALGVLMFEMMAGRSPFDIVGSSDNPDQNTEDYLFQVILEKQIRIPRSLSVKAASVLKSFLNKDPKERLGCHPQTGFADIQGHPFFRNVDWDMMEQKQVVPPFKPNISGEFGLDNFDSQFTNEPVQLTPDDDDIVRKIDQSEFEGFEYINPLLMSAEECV
# [3] = target: T1, Protein kinase C iota type (Homo sapiens); details: at 1 µM
# [4] = target: Protein kinase C theta type (Homo sapiens) (UniProt Q04759); details: at 0.1 µM
# [5] = target: Protein kinase C theta type (Homo sapiens) (UniProt Q04759); details: at 1 µM
# [6] = target: Protein kinase C beta type (Homo sapiens) (UniProt P05771); details: at 0.1 µM
# [7] = target: Protein kinase C beta type (Homo sapiens) (UniProt P05771); details: at 1 µM
# [8] = target: T2, Serine/threonine-protein kinase D1 (Homo sapiens) (UniProt Q15139); details: at 0.1 µM
# T2 sequence (whole entry): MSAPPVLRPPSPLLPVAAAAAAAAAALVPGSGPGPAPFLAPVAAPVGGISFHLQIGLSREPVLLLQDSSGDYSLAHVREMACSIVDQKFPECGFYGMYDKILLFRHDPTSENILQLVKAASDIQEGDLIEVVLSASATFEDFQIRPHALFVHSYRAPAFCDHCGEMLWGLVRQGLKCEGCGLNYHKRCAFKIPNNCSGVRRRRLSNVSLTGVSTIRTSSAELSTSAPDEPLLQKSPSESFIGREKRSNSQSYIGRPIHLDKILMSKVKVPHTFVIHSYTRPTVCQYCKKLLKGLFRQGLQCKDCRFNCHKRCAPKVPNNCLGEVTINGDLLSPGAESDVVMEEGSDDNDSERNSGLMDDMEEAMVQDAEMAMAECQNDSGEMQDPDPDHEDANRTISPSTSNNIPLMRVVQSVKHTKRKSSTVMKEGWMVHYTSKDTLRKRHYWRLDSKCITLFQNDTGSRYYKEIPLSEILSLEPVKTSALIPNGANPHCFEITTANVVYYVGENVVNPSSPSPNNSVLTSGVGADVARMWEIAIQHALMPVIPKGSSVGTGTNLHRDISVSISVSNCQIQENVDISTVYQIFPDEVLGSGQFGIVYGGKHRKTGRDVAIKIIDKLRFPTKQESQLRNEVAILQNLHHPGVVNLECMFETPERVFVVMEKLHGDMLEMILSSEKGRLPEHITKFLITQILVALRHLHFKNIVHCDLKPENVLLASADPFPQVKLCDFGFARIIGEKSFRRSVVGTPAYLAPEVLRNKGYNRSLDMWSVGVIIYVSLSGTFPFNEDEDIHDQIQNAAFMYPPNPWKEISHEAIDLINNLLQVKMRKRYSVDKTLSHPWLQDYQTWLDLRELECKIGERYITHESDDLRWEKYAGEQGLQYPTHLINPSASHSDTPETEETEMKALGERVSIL
# [9] = target: T2, Serine/threonine-protein kinase D1 (Homo sapiens); details: at 1 µM
# [10] = target: T3, Serine/threonine-protein kinase D2 (Homo sapiens) (UniProt Q9BZL6); details: at 0.1 µM;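 also: reported percent inhibition values are means, part of the GSK PKIS kinase panel screen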
# T3 sequence (whole entry): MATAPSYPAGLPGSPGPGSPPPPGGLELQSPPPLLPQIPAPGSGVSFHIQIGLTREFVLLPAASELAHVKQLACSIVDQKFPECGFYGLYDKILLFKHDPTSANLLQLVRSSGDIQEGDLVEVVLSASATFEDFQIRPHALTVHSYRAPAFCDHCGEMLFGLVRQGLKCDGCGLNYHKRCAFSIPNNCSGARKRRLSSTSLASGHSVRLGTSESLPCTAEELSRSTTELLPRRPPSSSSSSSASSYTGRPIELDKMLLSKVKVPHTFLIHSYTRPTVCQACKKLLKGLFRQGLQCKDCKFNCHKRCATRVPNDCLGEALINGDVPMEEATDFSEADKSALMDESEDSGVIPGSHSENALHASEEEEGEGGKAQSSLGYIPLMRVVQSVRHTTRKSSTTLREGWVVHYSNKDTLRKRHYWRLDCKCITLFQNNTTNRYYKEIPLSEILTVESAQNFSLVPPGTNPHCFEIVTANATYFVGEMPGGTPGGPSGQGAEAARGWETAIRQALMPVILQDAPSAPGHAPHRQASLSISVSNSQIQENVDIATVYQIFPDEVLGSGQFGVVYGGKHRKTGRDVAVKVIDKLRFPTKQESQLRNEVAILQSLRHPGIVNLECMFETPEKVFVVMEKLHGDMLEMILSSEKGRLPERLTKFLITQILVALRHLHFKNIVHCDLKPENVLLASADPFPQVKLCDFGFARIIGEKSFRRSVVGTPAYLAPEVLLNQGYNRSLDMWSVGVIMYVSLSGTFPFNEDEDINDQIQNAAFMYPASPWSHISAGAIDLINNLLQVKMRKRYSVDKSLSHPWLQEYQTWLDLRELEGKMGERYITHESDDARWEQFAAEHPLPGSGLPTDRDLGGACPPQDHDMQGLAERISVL
# Sequence of Protein kinase C theta type (Homo sapiens) (Q04759 whole entry, looked up): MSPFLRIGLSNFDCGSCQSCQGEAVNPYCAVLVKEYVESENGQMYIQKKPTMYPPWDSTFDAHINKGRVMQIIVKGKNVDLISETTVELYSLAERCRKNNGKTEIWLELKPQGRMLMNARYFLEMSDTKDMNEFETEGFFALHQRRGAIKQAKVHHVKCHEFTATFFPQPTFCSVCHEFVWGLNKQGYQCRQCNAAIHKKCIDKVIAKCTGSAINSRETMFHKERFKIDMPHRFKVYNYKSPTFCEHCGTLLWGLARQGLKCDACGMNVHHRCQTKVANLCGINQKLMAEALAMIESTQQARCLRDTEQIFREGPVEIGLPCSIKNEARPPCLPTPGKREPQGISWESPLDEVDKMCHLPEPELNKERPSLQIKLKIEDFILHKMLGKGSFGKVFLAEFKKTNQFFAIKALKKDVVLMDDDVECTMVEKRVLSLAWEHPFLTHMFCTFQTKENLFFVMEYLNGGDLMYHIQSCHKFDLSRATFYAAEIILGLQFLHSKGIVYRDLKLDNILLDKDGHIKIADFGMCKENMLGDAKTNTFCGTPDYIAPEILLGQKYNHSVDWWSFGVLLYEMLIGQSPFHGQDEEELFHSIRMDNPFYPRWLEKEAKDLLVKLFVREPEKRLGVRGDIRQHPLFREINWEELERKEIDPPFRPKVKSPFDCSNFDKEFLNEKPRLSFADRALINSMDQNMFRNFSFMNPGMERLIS
# Sequence of Protein kinase C beta type (Homo sapiens) (P05771 2-671 limits assumed): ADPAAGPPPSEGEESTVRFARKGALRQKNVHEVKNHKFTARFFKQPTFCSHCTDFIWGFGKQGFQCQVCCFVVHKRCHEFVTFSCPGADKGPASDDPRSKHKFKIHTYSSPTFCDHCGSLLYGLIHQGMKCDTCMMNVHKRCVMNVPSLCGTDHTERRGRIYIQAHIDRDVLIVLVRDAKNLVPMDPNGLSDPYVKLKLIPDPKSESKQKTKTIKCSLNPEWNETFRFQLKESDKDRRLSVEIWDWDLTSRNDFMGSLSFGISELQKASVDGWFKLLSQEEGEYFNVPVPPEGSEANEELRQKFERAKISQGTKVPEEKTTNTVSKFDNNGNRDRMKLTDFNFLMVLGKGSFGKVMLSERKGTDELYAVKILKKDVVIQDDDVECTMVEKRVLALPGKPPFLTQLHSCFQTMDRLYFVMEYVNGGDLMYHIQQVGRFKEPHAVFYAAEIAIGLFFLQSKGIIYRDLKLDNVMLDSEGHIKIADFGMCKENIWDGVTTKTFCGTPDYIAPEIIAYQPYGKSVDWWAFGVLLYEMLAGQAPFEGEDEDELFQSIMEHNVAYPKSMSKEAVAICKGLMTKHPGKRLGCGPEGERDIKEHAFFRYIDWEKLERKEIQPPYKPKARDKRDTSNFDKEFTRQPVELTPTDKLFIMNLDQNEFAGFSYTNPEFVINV
SMILES,inhibition [1],inhibition [2],inhibition [3],inhibition [4],inhibition [5],inhibition [6],inhibition [7],inhibition [8],inhibition [9],inhibition [10]
CS(=O)(=O)Nc1ccc(-c2cc(-c3ccccc3)cc(C(N)=O)c2N)cc1,1.39%,1.17%,1.73%,0.69%,0.71%,0.99%,1.98%,1.67%,1.98%,0.22%
COc1cccc(Nc2nccc(-c3cnn4ncccc34)n2)c1,9.31%,-1.42%,-1.07%,0.2%,4.75%,0.37%,7.43%,4.01%,38.2%,2.78%
OCCCNc1nccc(-c2c(-c3ccc(F)cc3)nn3cc(C(F)(F)F)ccc23)n1,1.12%,0.77%,4.1%,0.12%,0.91%,1.5%,7.52%,1.85%,14.1%,2.01%
CN1CCC(n2cnc(-c3ccc(F)cc3)c2-c2ccnc(NCCO)n2)CC1,5.6%,1.02%,1.08%,3.59%,5.13%,1.17%,7.68%,5.8%,14.6%,4.75%
CC(C)c1ccc(-c2cc(-c3c[nH]nc3-c3ccccn3)ccn2)cc1,1.42%,-0.37%,1.12%,0.13%,-0.28%,0.43%,1.4%,1.12%,8.61%,1.16%
O=C1Nc2ccccc2/C1=C1\CCc2cc(O)ccc21,2.98%,2.01%,4.09%,2.42%,4.05%,1.94%,1.69%,5.09%,18.2%,6.34%
NS(=O)(=O)c1ccc(N/N=C2\C(=O)Nc3cccc(CCc4ccncc4)c32)cc1,-0.16%,0.18%,1.06%,0.33%,-0.34%,-0.03%,0.05%,1.18%,1.94%,0.05%
CN(C)CCNC(=O)Nc1ccc(N(C)c2ccnc(Nc3ccc(CS(C)(=O)=O)cc3)n2)cc1,3.46%,1.77%,4.15%,2.29%,2.96%,0.79%,0.59%,3.85%,7.28%,3.75%
CC1=C(C(=O)Nc2ccc3[nH]nc(C)c3c2)C(c2ccc(C(F)(F)F)cc2)CC(=O)N1 (stereo not given),6.95%,1.92%,2.85%,2.33%,6.09%,0.62%,1.95%,2.86%,8.82%,2.82%
CC1(C)CC(n2cnc(-c3ccc(F)cc3)c2-c2ccnc(N)n2)CC(C)(C)N1,1.2%,0.48%,0.2%,0.49%,1.27%,1.08%,4.59%,0.74%,3.49%,1.47%
CCn1c(-c2nonc2N)nc2cncc(C(=O)NCCNC)c21,35.3%,9.63%,40%,8.91%,39.2%,21.1%,61%,5.32%,8.53%,5.41%
Fc1ccc(Nc2nccc(-c3c(-c4ccc(C(F)(F)F)cc4)nn4ncccc34)n2)cc1F,4.39%,0.34%,3.68%,1.71%,0.47%,0.7%,0.3%,3.32%,5.39%,3.45%
Nc1nccc(-c2c(-c3ccc(F)cc3)ncn2C2CCNCC2)n1,8.84% and 8.7%,-1.01% and 0.25%,0.48% and 1.35%,-1.64% and -0.14%,-0.41% and 0.45%,3.39% and 5.75%,28.4% and 33.6%,-0.71% and 3.19%,26.6% and 34.1%,-0.79% and 3.35%
COc1ccccc1-c1cc(/C=C2\C(=O)Nc3ncc(Br)cc32)cc(Br)c1O,2.98%,0.64%,2.57%,1.61%,1.73%,2.24%,0.81%,3.57%,6.42%,4.74%
CNC(=O)c1sc(-n2cnc3cc(OC)c(OC)cc32)cc1OCc1ccccc1C(F)(F)F,-2.1%,1.37%,0.74%,2.36%,0.67%,1.04%,1.38%,3.83%,4.48%,4%
NC(=O)c1ccc2c(-c3ccnc(NCCCO)n3)c(-c3ccc(F)cc3)nn2c1,7.09%,1.98%,3.92%,2.7%,2.63%,4.8%,24.3%,6.13%,25.5%,7.41%
